Measurements: PubChem BioAssay (NCI)
The panel holds about 83,000 compounds, 20% with a hit somewhere; the sample as a whole holds those more often.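 A percent growth of 40 corresponds to 60% growth inhibition; 0 means no net growth; -100 means all cells died. Active threshold: below 10.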 Values without a mark were called inactive. Active and inactive are the calls of the source.

Experiments:
Experiment in all cases: NCI-60 one-dose screen, 48 h (100 = growth as untreated, 0 = no growth, -100 = all killed)
Details in all cases: 10 µM unless noted
EKVX NSCLC = tested on: EKVX NSCLC
SN12C renal = tested on: SN12C renal
UO-31 renal = tested on: UO-31 renal
ACHN renal = tested on: ACHN renal
CAKI-1 renal = tested on: CAKI-1 renal
A498 renal = tested on: A498 renal
CCRF-CEM leukemia = tested on: CCRF-CEM leukemia
MOLT-4 leukemia = tested on: MOLT-4 leukemia
TK-10 renal = tested on: TK-10 renal

SMILES	growth (EKVX NSCLC) [%]	growth (SN12C renal)	growth (UO-31 renal)	growth (ACHN renal)	growth (CAKI-1 renal)	growth (A498 renal)	growth (CCRF-CEM leukemia)	growth (MOLT-4 leukemia)	growth (TK-10 renal)
CN(C)CCCNc1nc2ccccc2c2c(=O)c3cc(F)ccc3sc12	66.3	61.2%	24.9%	21.5%	8.81% (active)	26.6%	10% (active)	-11.2% (active)	
COc1ccc2nc(NC(=O)c3cccnc3Nc3ccc(S(N)(=O)=O)cc3)sc2c1	92	110%	126%	90%	76.1%	93.5%	59.3%	63.3%	99%
COc1ccc(OC)c(/C=C/c2nnc(Nc3ccccc3)o2)c1	89.9	90.1%	94.5%	97.2%	78.3%	73.7%	87.2%	68.3%	92.5%
O=c1c2cccc(Cl)c2sc2c(NCCCNCCO)nc3ccccc3c12	53.9	39.1%	12.5%	10.3%	-46.9% (active)	10.8%	-14.6% (active)	-40.3% (active)	39.1%
COc1cc(C(=O)/C=C/c2sc(Cl)nc2Cl)cc(OC)c1OC	55.6	7.55% (active)	67.2%	-94.7% (active)	37.1%	89.9%	10.9%	23.2%	94.3%
CCc1cccc2c3c(sc12)C(c1ccc(F)cc1)C(C#N)=C(N)O3 (configuration not stated)	51	32.7%	48.9%	30.1%	14.5%	7.3% (active)	15.1%	17.3%	77.8%
CCCCOc1nc2c(C)cccc2cc1-c1cc(-c2ccc(Cl)cc2)nc(-c2ccc(Cl)cc2)c1	101	96%	95.6%	101%	93.9%	90.4%	103%	103%	108%
CCCCCCCNC(=O)CCCNc1ncnc2c1ncn2-c1cccc(C(C)O)c1 (configuration not stated)		91.4%	83.6%	89.6%	90.2%	123%	18.4%	78.2%	97.5%
CCOC(=O)c1cn2ncnc(Oc3ccc(NC(=O)NCCN(CC)CC)c(Cl)c3)c2c1C	77.2	68.3%	57%	88.2%	68.8%	90.3%	35.5%	49.2%	110%
O=C(Cc1ccc(F)c(Cl)c1)Nc1cc(C2(C(F)(F)F)CC2)nn1Cc1ccccc1	68.1	49.3%	42.4%	35.9%	10.1%	-2.62% (active)	15%	93%	81%
O=c1c2cc(F)ccc2sc2c(N3CCCCC3)nc3ccccc3c12	103	99.1%	78.8%	102%	101%	64.6%	110%	111%	109%
O=C(/C=C/c1sc(Cl)nc1Cl)c1ccc(Br)cc1	96.5	41.7%	80.2%	75.6%	87.1%	92.2%	29.9%	29.9%	
Cc1ccc(C(C)C)cc1C(=O)C[n+]1ccccc1	99.7	102%	87.5%	95.6%	99.6%	81.5%	113%	88.4%	103%
O=C(Nc1ccc(Cl)cc1F)c1ccccc1O	66.2	13.7%	9.45% (active)	34.2%	35.8%	-21.8% (active)	53.2%	29.7%	56.6%
CC(=O)OC[C@H]1OC(Sc2sc(C(=O)c3ccc(Cl)cc3)c(N)c2-c2nc3ccccc3s2)[C@H](OC(C)=O)[C@@H](OC(C)=O)[C@@H]1OC(C)=O (some centres not stated)	80.4	54.7%	79.4%	67.4%	77.1%	87.8%	70.9%	97%	134%
CC(=O)O.CN1[CH-]N(Cc2ccc(C#N)cc2)c2ccccc21.[Ag+]	108	111%	97.4%		104%	99.7%	24.7%	90.1%	103%
CC(C)OC(=O)Nc1ccc(-c2nc(-c3cccc(OCCN4CCOCC4)c3)c(-c3ccnc(Br)c3)[nH]2)cc1	50.3	57.6%	-15.9% (active)	28.4%	35.5%	-9.64% (active)	16.8%	0.706% (active)	68.1%
COc1ccc(/C=N/Nc2cc(=O)[nH]c3ccc(C)cc23)cc1	82	88.3%	75.7%	92.2%	93.1%	87.8%	88%	79%	116%
COc1ccc(OC)c(/C=C/C(=O)N/N=C/c2ccc(Cl)cc2)c1	43.1	46.2%	30.1%	48.4%	41.8%	12.5%	13.7%	26.3%	51%
COc1ccccc1/C=C1\Oc2cc(OCCN3CCC(Cc4ccccc4)CC3)ccc2C1=O	86	88.8%	65.5%	105%	82.5%	47.7%	70.7%	72.2%	94.5%
CCOc1cccc(NC2=C(Br)C(=O)C(C)=C(C)C2=O)c1	92.4	85%	71.7%	85.8%	96%	109%	3.35% (active)	2.57% (active)	155%
O=C(CCOCCNC(=O)COc1ccc2c(c1)OCC(c1ccc(F)cc1)C2=O)NCCCC(O)(P(=O)(O)O)P(=O)(O)O (configuration not stated)	94.5	103%	95.3%	102%	94.7%	89%	96.7%	99.3%	114%
OC(COc1ccccc1)CN1CCN(c2ccc(Cl)cc2)CC1 (configuration not stated)	109	97.2%	78.8%	107%	94.7%	104%	-5.19% (active)	93.1%	105%
O=c1c2cc(C(F)(F)F)ccc2sc2c(NCCCNCCO)nc3ccccc3c12	67.3	36.1%	23.2%	2.14% (active)	-67.2% (active)	21.8%	-12.5% (active)	-50.1% (active)	-0.0148% (active)
